Our source for the outcome and AC50 values is PubChem BioAssay (EPA / NIEHS).

Experiment [1] is described as follows: CCTE_Shafer_MEA_dev_correlation_coefficient_mean: CCTE's Neural Network Formation Assay for Mean Correlation Coefficient, Shafer Lab (AID 2284093). The method, boiled down: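 Extracellular firing from rat cortical networks on 48-well MEAs, DMSO-referenced, negative fitting direction. Compound present from plating to DIV12; mean pairwise correlation per well integrated over DIV5–12 recordings by trapezoidal AUC.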

Experiment [2] can be described thus: BSK_BT_PBMCCytotoxicity: PBMC Cytotoxicity Assessment in the BioMAP Diversity Plus: BT Assay (AID 2284225).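 Note: PBMC viability measured by Alamar Blue dye reduction fluorescence.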 As to conditions: primary human B cells with PBMC. The method, boiled down:
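PBMC (75,000/well) pretreated with compound 1 h, then activated with SEB and TSST-1 (20 ng/mL each final), incubated 90 h; Alamar Blue added 6 h, fluorescence read at 546/580 nm. Fitted relative to DMSO.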

Read-out in experiment [3]: Secreted IgG (sIgG), gene 3500
The experiment can be described thus: BSK_BT_sIgG: BioMAP Diversity Plus: BT Assay for Secreted IgG (sIgG) Biomarker Activity (AID 2284226). The conditions noted are these: primary human B cells with PBMC. The method, boiled down:
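Read-out: ELISA for secreted IgG after 24 h of chemical exposure in a B cell plus PBMC co-culture. Values reflect upward-direction fitting against DMSO negative controls.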

Experiment [4] is described as follows: BSK_BT_Bcell_Proliferation: Viability Assessment in the BioMAP Diversity Plus: BT Assay for B cell Proliferation (AID 2284227). As to conditions: primary human B cells with PBMC. In short, it runs like this:
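Using a human primary B cell–PBMC co-culture, the assay measures total protein by sulforhodamine B absorbance as a gauge of proliferation after 72 h. Analysis followed the positive fitting direction with DMSO as baseline.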

Read-out in experiment [5]: Interleukin 6 (IL6), IL6 (gene 3569)
Briefly: BSK_BT_xIL6: BioMAP Diversity Plus: BT Assay for Interleukin 6 (IL6) Biomarker Activity (AID 2284228). The conditions noted are these: primary human B cells with PBMC. The method, boiled down:
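Human B cell/PBMC co-culture; secreted IL-6 quantified by Luminex xMAP 24 h after chemical dosing, fitted relative to DMSO. Parallel PBMC viability by Alamar Blue after 1 h pretreatment, 20 ng/mL SEB and TSST-1, 90 h incubation.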

Read-out in experiment [6]: Tumor necrosis factor (Homo sapiens) (UniProt P01375)
Briefly: BSK_BT_xTNFa: BioMAP Diversity Plus: BT Assay for Tumor necrosis factor alpha (TNF-alpha) Biomarker Activity (AID 2284230). As to conditions: primary human B cells with PBMC. The method, boiled down: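 Endpoint derived in the positive direction versus DMSO vehicle. Cells: B cells together with PBMC, exposed 24 h before TNF-alpha in the medium was read on the Luminex xMAP platform.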

Read-out in experiment [7]: Vascular cell adhesion molecule 1 (VCAM1), VCAM1 (gene 7412)
Briefly: BSK_MyoF_VCAM1: BioMAP Diversity Plus: MyoF Assay for Vascular cell adhesion molecule 1 (VCAM1) Biomarker Activity (AID 2284231). The conditions noted are these: primary human lung fibroblasts. In short, it runs like this:
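Primary human lung fibroblasts (BioMAP MyoF system) dosed with chemical, VCAM-1 measured by ELISA 24 hours later. Fitted in the positive direction against DMSO; parallel SRB staining assessed cytotoxicity.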

Read-out in experiment [8]: Collagen I, COL1A1 (gene 1277)
The experiment can be described thus: BSK_MyoF_CollagenI: BioMAP Diversity Plus: MyoF Assay for Collagen I Biomarker Activity (AID 2284238). As to conditions: primary human lung fibroblasts. In short, it runs like this: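 Primary human lung fibroblasts (MyoF system) treated 24 h; Collagen I quantified by ELISA and fitted in positive direction against DMSO. Parallel SRB total-protein staining assessed overt cytotoxicity.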

Read-out in experiment [9]: Collagen III, COL3A1 (gene 1281)
The experiment can be described thus: BSK_MyoF_CollagenIII: BioMAP Diversity Plus: MyoF Assay for Collagen III Biomarker Activity (AID 2284239). The conditions noted are these: primary human lung fibroblasts. In short, it runs like this: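 Primary human lung fibroblasts (BioMAP MyoF system) exposed 24 h. Collagen III measured by ELISA; positive-direction fit relative to DMSO.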

Read-out in experiment [10]: Interleukin 17F (IL17F), IL17F (gene 112744)
The experiment can be described thus: BSK_BT_xIL17F: BioMAP Diversity Plus: BT Assay for Interleukin 17F (IL17F) Biomarker Activity (AID 2284243). As to conditions: primary human B cells with PBMC. In short, it runs like this: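 Human PBMC co-cultured with B cells, compound exposure 24 h; secreted IL-17F quantified by Luminex xMAP, referenced to DMSO control. PBMC viability measured in parallel by Alamar Blue reduction.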

Read-out in experiment [11]: Actin alpha 1 (ACTA1), ACTA1 (gene 58)
Briefly: BSK_MyoF_ACTA1: BioMAP Diversity Plus: MyoF Assay for Actin alpha 1 (ACTA1) Biomarker Activity (AID 2284244). The conditions noted are these: primary human lung fibroblasts. In short, it runs like this:
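Lung fibroblasts, human primary, 24 h compound exposure → a-SMA ELISA. Positive-direction fit vs DMSO control.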

Read-out in experiment [12]: Interleukin 2 (IL2), IL2 (gene 3558)
The experiment can be described thus: BSK_BT_xIL2: BioMAP Diversity Plus: BT Assay for Interleukin 2 (IL2) Biomarker Activity (AID 2284245). As to conditions: primary human B cells with PBMC. In short, it runs like this: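 B cell + PBMC co-culture (human primary), compound added, 24 h incubation; secreted IL-2 measured multiplexed on Luminex xMAP; gain-of-signal fit vs DMSO.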

Read-out in experiment [13]: Basic fibroblast growth factor (bFGF), FGF2 (gene 2247)
The experiment can be described thus: BSK_MyoF_bFGF: BioMAP Diversity Plus: MyoF Assay for Basic fibroblast growth factor (bFGF) Biomarker Activity (AID 2284246). As to conditions: primary human lung fibroblasts. The method, boiled down: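 ELISA-measured bFGF level serves as the read-out, taken 24 h after chemical dosing of human lung fibroblasts. Values represent signal gain over the DMSO negative control.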

Read-out in experiment [14]: Collagen IV, COL4A1 (gene 1282)
Briefly: BSK_MyoF_CollagenIV: BioMAP Diversity Plus: MyoF Assay for Collagen IV Biomarker Activity (AID 2284247). As to conditions: primary human lung fibroblasts. In short, it runs like this: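 Steps: dose human lung fibroblasts; culture 24 h; quantify Collagen IV by ELISA; fit increase versus DMSO control. Parallel SRB total-protein staining (0.1% SRB after 10% TCA fixation, 560 nm) tracks overt cytotoxicity.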

Read-out in experiment [15]: Monokine induced gamma interferon (MIG), CXCL9 (gene 4283)
The experiment can be described thus: BSK_KF3CT_MIG: BioMAP Diversity Plus: KF3CT Assay for Monokine induced gamma interferon (MIG) Biomarker Activity (AID 2284248). The conditions noted are these: primary human keratinocytes with fibroblasts. In short, it runs like this:
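Human keratinocyte–foreskin fibroblast co-culture; MIG measured by ELISA 24 h after chemical dosing, fitted upward versus DMSO. Cytotoxicity was assessed in parallel cultures by SRB total-protein staining read at 560 nm.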

Read-out in experiment [16]: Vascular cell adhesion molecule 1 (VCAM1), VCAM1 (gene 7412)
The experiment can be described thus: BSK_BF4T_VCAM1: BioMAP Diversity Plus: BF4T Assay for Vascular cell adhesion molecule 1 (VCAM1) Biomarker Activity (AID 2284249). As to conditions: primary human bronchial epithelial cells with fibroblasts. The method, boiled down: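 Human bronchial epithelial cell and dermal fibroblast co-culture exposed 24 h. VCAM-1 measured by ELISA; parallel SRB total-protein staining for cytotoxicity. Fitted in positive direction relative to DMSO.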

Read-out in experiment [17]: Interleukin 17A (IL17A), IL17A (gene 3605)
The experiment can be described thus: BSK_BT_xIL17A: BioMAP Diversity Plus: BT Assay for Interleukin 17A (IL17A) Biomarker Activity (AID 2284229). As to conditions: primary human B cells with PBMC. The method, boiled down: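 Co-culture of human B cells and PBMC, dosed for 24 h in 96-well format. Secreted IL-17A measured with Luminex xMAP; gain-direction fitting against DMSO as baseline.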

The nature of experiment [18]: CCTE_Mundy_HCI_hNP1_Casp3_7: CCTE's Caspase-Glo 3/7 Assay in human neuroprogenitor cells for Apoptosis, Mundy Lab (AID 2284240). The method, boiled down:
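Neuroepithelial-lineage stem cells from WA09 embryonic cells were treated with chemicals after 40–44 h of culture. Twenty-four hours later, caspase-3/7 activation was detected luminescently after a 30 min room-temperature reagent step, with DMSO as baseline.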

Experiment [19] can be described thus: CCTE_Mundy_HCI_hNP1_Pro_ResponderAvgInten: CCTE's Proliferation Assay in human neuroprogenitor cells, Mundy Lab (AID 2284224; active = hit-call score of the fitted dose curve at least 0.9, where 1 is the maximum). In short, it runs like this:
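Human neuroprogenitors (hNP1, WA09 lineage) receive test chemical after 40 to 44 hours of attachment. A four-hour BrdU pulse begins twenty hours later, followed by fixation and high content imaging; signal is referenced to DMSO controls.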

The nature of experiment [20]: CCTE_Mundy_HCI_hNP1_CellTiter: CCTE's Cell Titer-Glo 2 Assay in human neuroprogenitor cells for Viability, Mundy Lab (AID 2284241; active = hit-call score of the fitted dose curve at least 0.9, where 1 is the maximum). The method, boiled down: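 Measures ATP content in human neural progenitors derived from WA09 embryonic cells. Read-out at 26.5 hours after dosing, with DMSO serving as the negative control and baseline.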
In general terms: Cellular ATP, detected with luciferase, serves as a proxy for viable cell number.

SMILES strings stand for the structures. Values joined by “and” are separate entries in the source; they are usually repeats but may differ in a detail not shown here. Equal values may be shown once. Inconclusive results are not listed. A structure can be active in one record and inactive in another. Active and inactive are the calls of the source. Rule for the calls, unless noted: active = hit-call score of the fitted dose curve at least 0.9, where 1 is the maximum; inactive = score below 0.9.

Sequence of Tumor necrosis factor (Homo sapiens) (P01375 whole entry, looked up): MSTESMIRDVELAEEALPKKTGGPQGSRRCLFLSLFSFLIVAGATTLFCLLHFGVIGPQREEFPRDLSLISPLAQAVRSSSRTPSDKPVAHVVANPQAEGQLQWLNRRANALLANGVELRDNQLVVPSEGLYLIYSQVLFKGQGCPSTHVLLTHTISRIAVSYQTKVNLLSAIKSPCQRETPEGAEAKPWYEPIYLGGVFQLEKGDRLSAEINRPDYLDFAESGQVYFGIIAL

For `NC(=O)C(F)(F)C(F)(F)C(F)(F)F`, the molecule was classed as inactive in experiment [1], in [2], in [3], in experiment [4], in experiment [5] and in experiment [6]. The result in experiment [7], in experiment [8], in [9], in [10], in experiment [11] and in experiment [12] was inactive. In addition, the outcome in experiment [13], in experiment [14], in [15] and in [16] was inactive.
As to `O=S(=O)(O)CCC(F)(F)C(F)(F)C(F)(F)C(F)(F)C(F)(F)C(F)(F)C(F)(F)C(F)(F)F`, the result in experiment [1], in experiment [2], in [3], in experiment [4], in experiment [5] and in experiment [17] was inactive. The result in [6], in experiment [7], in experiment [8], in experiment [9], in experiment [18] and in experiment [10] was inactive. The result in experiment [11], in experiment [12], in experiment [14], in experiment [15] and in [16] was inactive.
Turning to `C=C(C)C(=O)OCC(F)(F)C(F)(F)C(F)(F)C(F)F`, the result in experiment [2], in experiment [3], in [4], in experiment [5], in experiment [17] and in [6] was inactive. In addition, the result in [7], in [8], in experiment [9], in [10], in [11] and in experiment [12] was inactive. The result in experiment [14], in experiment [15] and in experiment [16] was inactive. The concentration at half-maximal activity (AC50) in experiment [10] was 22.9 µM (active); in [11] it was 14.4 µM (active).
Turning to `NC(=O)C(F)(F)C(F)(F)C(F)(F)C(F)(F)C(F)(F)C(F)(F)C(F)(F)F`, the call in experiment [19], in [2], in experiment [3], in experiment [4], in experiment [5] and in experiment [6] was inactive. Besides, the outcome in experiment [7], in [8], in experiment [9], in experiment [18], in experiment [20] and in experiment [10] was inactive. The outcome in experiment [11], in experiment [12], in experiment [13], in [14], in [15] and in [16] was inactive. The AC50 in experiment [12] was 30 µM (active).
With `O=C(O)CCC(F)(F)C(F)(F)C(F)(F)C(F)(F)C(F)(F)C(F)(F)C(F)(F)F`, the outcome in [2], in experiment [4], in experiment [5], in experiment [17], in [6] and in experiment [8] was inactive. Moreover, the outcome in experiment [9], in experiment [18], in [20], in experiment [10], in experiment [11] and in experiment [12] was inactive. The outcome in experiment [14], in [15] and in [16] was inactive. In addition, the half-maximal activity concentration (AC50) in experiment [3] was 3.33 µM (active) and 5.61 µM (active); in experiment [12], 2.38 µM (active).
As for `O=C(O)C(F)(F)OC(F)(F)C(F)(F)OC(F)(F)C(F)(F)OC(F)(F)F`, the AC50 in experiment [2] is 14.8 µM (active). Further, the result in [2], in [3], in [4], in experiment [5], in experiment [6] and in experiment [8] was inactive. For the same molecule, the result in [9], in [10], in [11], in experiment [12], in experiment [13] and in experiment [14] was inactive. The outcome in experiment [15] and in experiment [16] was inactive.

The term AC50 denotes the concentration at which the activity in the assay is half-maximal.
